Measured values as given in PubChem BioAssay AID720504 (National Center for Advancing Translational Sciences (NCATS), 2013).
Among all 360,000 compounds or so, about 10,000 (2.8%) were called active. Roughly 4% stayed inconclusive and do not appear here. Calls follow the shape of the dose curve; as a rule, active = well fitted inhibition curve with a large enough effect; inconclusive = small, poorly fitted or top-dose-only effect; inactive = flat fitted curve, though single readings scatter. For the sample, actives were picked, then their nearest neighbours and some compounds at random.

Target: Serine/threonine-protein kinase PLK1 (Homo sapiens) (UniProt P53350)
Test: qHTS for Inhibitors of PLK1-PDB (polo-like kinase 1 - polo-box domain): Primary Screen; also: nearly all actives have a fitted effect of over 65% in size; as to max response, negative = inhibition: series mostly up to about 57 µM
Details: Plk1 PBD binding of FITC phosphopeptide, fluorescence polarization
% is scaled to controls: 0 for no effect and ±100 for the full control effect; potency is read from the fitted curve at half-maximal effect.

Chain of Serine/threonine-protein kinase PLK1 (Homo sapiens) (P53350 whole entry, looked up, the tested form may be a part): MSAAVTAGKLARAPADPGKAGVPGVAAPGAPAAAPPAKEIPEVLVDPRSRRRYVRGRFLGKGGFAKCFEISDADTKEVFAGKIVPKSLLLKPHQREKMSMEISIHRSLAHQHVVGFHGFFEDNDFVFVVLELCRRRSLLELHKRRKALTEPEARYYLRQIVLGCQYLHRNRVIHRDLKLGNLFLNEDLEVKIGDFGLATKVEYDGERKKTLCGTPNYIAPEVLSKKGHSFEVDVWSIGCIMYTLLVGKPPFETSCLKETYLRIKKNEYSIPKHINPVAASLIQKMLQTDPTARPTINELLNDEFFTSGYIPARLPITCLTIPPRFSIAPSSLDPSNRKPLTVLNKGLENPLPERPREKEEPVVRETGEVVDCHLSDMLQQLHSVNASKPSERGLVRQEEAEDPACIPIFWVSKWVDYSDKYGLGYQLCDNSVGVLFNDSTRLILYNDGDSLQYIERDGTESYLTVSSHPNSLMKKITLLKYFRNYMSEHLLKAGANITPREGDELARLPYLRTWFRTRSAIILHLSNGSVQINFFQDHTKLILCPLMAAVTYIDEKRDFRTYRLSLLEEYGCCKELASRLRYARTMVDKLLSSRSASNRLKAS

Structure (SMILES) | max response, negative = inhibition | Potency
CCC(C)NC(=O)CCCc1ccccc1 (configuration not stated) | -5.23% (inactive) | –
COc1ccc(CNC(=O)COC(=O)c2c(C)nn(-c3ccccc3)c2C)cc1OC | -2.1% (inactive) | –
COc1ccc(COC[C@H](CC(C)C)N2CCN(C(=O)c3cccc(C(F)(F)F)c3)CCC2=O)cc1 | -20.7% (inactive) | –
CC1(C(=O)NS(=O)(=O)c2cccc(F)c2)CCN1C(=O)Cc1ccc(Cl)cc1Cl (configuration not stated) | 1.99% (inactive) | –
CN(C)S(=O)(=O)c1cccc(-c2nn(-c3ccccc3)cc2/C=C2\SC(=S)N(CC(=O)O)C2=O)c1 | – | 26.7 µM (active)
CCc1nc2ccc(C(=O)N3CCN(S(=O)(=O)CC)CC3)cn2c1N(C=O)CCC(C)C | -4.19% (inactive) | –
Cc1cc2c3ccccc3[nH]c(=O)n2n1 | -0.899% (inactive) | –
Cc1cc(NC(=O)CCC(=O)N(c2cccc(F)c2)C(C(=O)NC2CCCC2)c2ccncc2)no1 (configuration not stated) | -7.93% (inactive) | –
Cc1cccc(N2C(=O)SC(N(CC(=O)O)c3cccc(C)c3)C2=O)c1 (configuration not stated) | -27.2% (inactive) | –
COc1ccc(S(=O)(=O)/N=C2\C=C(NS(=O)(=O)c3ccccc3)C(=O)c3ccccc32)cc1 | – | 29.9 µM (active)
CN1CCN(C(=O)Cn2c(C(F)(F)F)nc3ccccc32)CC1 | -6.38% (inactive) | –
COc1cccc(CNC(=O)[C@@H]2CCCN2C(=O)[C@@H]2CCCN2C(=O)c2ccccc2)c1 | -5.85% (inactive) | –
CC(C)(C)c1cc(C(=O)NCc2cccnc2)ccn1 | -6.13% (inactive) | –
COC(=O)CNC(=O)c1ccc(OC2CCN(C(=O)C3CC3)CC2)cc1 | -1.29% (inactive) | –
COc1cccc(NC(=O)c2nn(C34CC5CC(CC(C5)C3)C4)cc2[N+](=O)[O-])c1 | 1.45% (inactive) | –
Cc1ccc(NC(=O)Cc2nnc(SCC(=O)Nc3nncs3)n2C)cc1 | -3.59% (inactive) | –
CCCCc1nnc(NC(=O)CSc2nc(C)cc(=O)[nH]2)s1 | -4.5% (inactive) | –
Cc1ccc(C(=O)NC(=S)Nc2ccc(N3CCOCC3)cc2)cc1 | -12.8% (inactive) | –
COc1cc(C2/C(=C(\O)c3ccc4c(c3)CC(C)O4)C(=O)C(=O)N2c2nnc(C)s2)cc(OC)c1OC (configuration not stated) | – | 23.8 µM (active)
CN(C(=O)c1ccccn1)c1nnc(-c2ccccn2)s1 | 1.77% (inactive) | –
NS(=O)(=O)c1ccc(CNC(=O)c2cccc(Oc3ccccc3)c2)cc1 | -1.88% (inactive) | –
O=C(O)c1ccccc1NC(=O)c1ccccc1-c1ccccc1C(=O)O | -6.65% (inactive) | –
